# Measured values as given in PubChem BioAssay (Tox21).
# Records with an inconclusive call do not appear. A call without a number means that no potency is given here. Activity calls are given as the source filed them. Unless noted, calls follow the shape of the dose curve; as a rule, active = well fitted curve in the direction sought with a large enough effect in the repeat runs; inconclusive = weak or mixed curves; inactive = no such curve, though single readings can be large; an effect the other way counts as inactive or inconclusive.
# Assays:
# [1] = target: Estrogen receptor (Homo sapiens) (UniProt P03372); test: qHTS assay to identify small molecule antagonists of the estrogen receptor alpha (ER-alpha) signaling pathway using the BG1 cell line in the presence of 0.1 nM 17-beta-estradiol (AID 1259244); also: nearly all actives have a fitted effect of over 50% in size; also: potency is read from the fitted curve at half-maximal effect
# Chain of Estrogen receptor (Homo sapiens) (P03372 whole entry, looked up): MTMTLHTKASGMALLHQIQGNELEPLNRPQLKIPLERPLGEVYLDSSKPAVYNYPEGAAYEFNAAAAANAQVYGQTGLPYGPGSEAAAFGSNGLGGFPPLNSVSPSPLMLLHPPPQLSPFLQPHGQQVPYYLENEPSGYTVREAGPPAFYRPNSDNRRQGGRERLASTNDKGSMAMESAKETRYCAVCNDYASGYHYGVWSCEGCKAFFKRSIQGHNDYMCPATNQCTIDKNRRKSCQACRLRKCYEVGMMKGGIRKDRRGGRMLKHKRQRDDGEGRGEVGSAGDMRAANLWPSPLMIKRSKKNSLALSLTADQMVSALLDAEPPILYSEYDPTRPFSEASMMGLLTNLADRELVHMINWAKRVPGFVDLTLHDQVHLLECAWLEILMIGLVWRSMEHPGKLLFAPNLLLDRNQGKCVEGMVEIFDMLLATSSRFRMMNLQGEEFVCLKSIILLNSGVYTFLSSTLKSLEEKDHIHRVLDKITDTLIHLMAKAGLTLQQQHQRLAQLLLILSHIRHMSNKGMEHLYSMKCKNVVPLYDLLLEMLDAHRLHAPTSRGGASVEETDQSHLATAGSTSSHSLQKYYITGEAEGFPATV
# How it was run: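 VM7Luc4E2; 4xERE-luciferase; 0.1 nM E2 final; 22 h co-incubation, 37C; ONE-Glo luminescence after 30 min at room temperature.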
# [2] = qHTS assay to identify small molecule HDAC inhibitors (AID 1259364); also: potency is read from the fitted curve at half-maximal effect;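 also: wild-type HCT-116 cells with endogenous class I/II HDAC activity; nearly all actives have a fitted effect of over 45% in size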
# How it was run: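 Relative class I and II HDAC activity is taken from the luminogenic signal in HCT-116 cells, with compound exposure 2 hr and reagent development 30 min at room temperature.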
# [3] = qHTS assay to identify small molecule HDAC inhibitors - cell viability counter screen (AID 1259365); also: series mostly up to about 92 µM; nearly all actives have a fitted effect of over 50% in size
# How it was run: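 Luminescence from CellTiter-Glo, developed 30min at room temperature, reports viability of wild-type HCT-116 cells treated 2hr with compounds at 37 C and 5% CO2 after overnight plating.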
# [4] = qHTS assay to identify small molecule agonists of the sonic hedgehog signaling (Shh) pathway - cell viability counter screen (AID 1259366); also: nearly all actives have a fitted effect of over 50% in size; also: potency is read from the fitted curve at half-maximal effect
# How it was run: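 Cytotoxicity counter screen run in the same wells as the Shh reporter assay. NIH/3T3 cells carrying a Gli1 response element–driven luciferase were treated with DMSO-dissolved compounds for 24hr, and live-cell protease activity was measured with CellTiter-Fluor.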
# [5] = qHTS assay to identify small molecule antagonists of the sonic hedgehog signaling (Shh) pathway - cell viability counter screen (AID 1259367); also: nearly all actives have a fitted effect of over 55% in size; also: potency is read from the fitted curve at half-maximal effect
# How it was run: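 Cells: 3T3 Gli1-Luc, 2,000/well, 4 hr pre-incubation. Compounds in DMSO, then conditioned medium. Incubation 24 hr, 37C, 5% CO2. CellTiter-Fluor at 23 hr, 1 hr, fluorescence.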
# [6] = qHTS assay to identify small molecule agonists of the sonic hedgehog signaling (Shh) pathway (AID 1259368; calls by dose curve;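 also: NIH/3T3-derived 3T3Gli1-Luc cells carrying a stable Gli1-driven firefly luciferase reporter; series mostly up to about 92 µM; nearly all actives have a fitted effect of over 15% in size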)
# How it was run: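 Mouse fibroblast (NIH/3T3) reporter cells with stably integrated Gli1-Luc were treated 24 hr with compound; firefly luciferase luminescence served as the read-out.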
# [7] = qHTS assay to identify small molecule antagonists of the sonic hedgehog signaling (Shh) pathway (AID 1259369; calls by dose curve; also: nearly all actives have a fitted effect of over 45% in size; also: potency is read from the fitted curve at half-maximal effect)
# How it was run: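 Conditioned medium drives Shh signalling in 3T3Gli1-Luc cells; compounds in DMSO co-applied, 24hr at 37 C, then luciferase luminescence.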
# [8] = target: Estrogen receptor beta (Homo sapiens) (UniProt Q92731); test: qHTS assay to identify small molecule agonists of the estrogen receptor beta (ER-beta) signaling pathway (AID 1259377; active = well fitted activation curve with a large enough effect in the signal ratio in the repeat runs, not every such curve was filed as active; the % refers to the signal ratio)
# Chain of Estrogen receptor beta (Homo sapiens) (Q92731 whole entry, looked up): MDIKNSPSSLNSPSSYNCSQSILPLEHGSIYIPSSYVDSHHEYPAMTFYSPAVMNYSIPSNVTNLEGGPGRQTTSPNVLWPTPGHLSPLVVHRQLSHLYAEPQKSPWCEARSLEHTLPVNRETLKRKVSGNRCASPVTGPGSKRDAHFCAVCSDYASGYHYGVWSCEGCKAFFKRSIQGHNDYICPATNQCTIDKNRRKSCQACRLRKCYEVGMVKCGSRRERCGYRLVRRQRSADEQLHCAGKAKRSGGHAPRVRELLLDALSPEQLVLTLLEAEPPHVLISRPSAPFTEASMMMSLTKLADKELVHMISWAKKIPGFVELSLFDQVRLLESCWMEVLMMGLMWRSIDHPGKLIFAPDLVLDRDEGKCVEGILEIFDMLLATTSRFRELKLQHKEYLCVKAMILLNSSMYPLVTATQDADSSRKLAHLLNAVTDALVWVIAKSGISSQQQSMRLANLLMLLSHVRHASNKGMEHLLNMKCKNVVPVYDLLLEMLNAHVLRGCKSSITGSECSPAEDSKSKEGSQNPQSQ
# How it was run: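 HEK293T ER-beta-UAS-bla; 2% charcoal-stripped FBS; cells pre-incubated 6 hr, compound 16 hr, 37C/5% CO2; LiveBLAzer B/G FRET substrate 2 h RT; fluorescence intensity read.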
# [9] = target: Estrogen receptor beta (Homo sapiens) (UniProt Q92731); test: qHTS assay to identify small molecule antagonists of the estrogen receptor beta (ER-beta) signaling pathway (AID 1259378; active = well fitted inhibition curve with a large enough effect in the signal ratio in the repeat runs, not every such curve was filed as active; the % refers to the signal ratio; also: potency is read from the fitted curve at half-maximal effect)
# How it was run: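 Antagonist mode: compounds added to beta-lactamase reporter HEK293T ER-beta-UAS cells stimulated with E2 (1nM final), 16 hr at 37C. LiveBLAzer B/G FRET substrate, 2 hours room temperature, fluorescence read-out.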
# [10] = qHTS assay to identify small molecule agonists of the androgen receptor (AR) signaling pathway in the presence of an antagonist - cell viability counter screen (AID 1259379); also: nearly all actives have a fitted effect of over 25% in size; also: potency is read from the fitted curve at half-maximal effect
# How it was run: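 A CellTiter-Fluor read-out measured viability of MDA-kb2 reporter cells (MMTV promoter with AR and GR response elements). Treatment: nilutamide 3.0uM final with compounds at 15 concentrations, 16 hr, 37C, 0% CO2.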
# [11] = qHTS assay to identify small molecule agonists of the estrogen receptor beta (ER-beta) signaling pathway - cell viability counter screen (AID 1259380); also: nearly all actives have a fitted effect of over 30% in size; also: potency is read from the fitted curve at half-maximal effect
# How it was run: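 Cells used were ER-beta-UAS-bla HEK293T in medium with 2% charcoal-stripped FBS. They were treated for 16 hr at 37C. Viability came from CellTiter-Glo luminescence.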
# [12] = qHTS assay to identify small molecule antagonists of the estrogen receptor beta (ER-beta) signaling pathway - cell viability counter screen (AID 1259382); also: nearly all actives have a fitted effect of over 55% in size; also: potency is read from the fitted curve at half-maximal effect
# How it was run: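 Agonist-stimulated (1nM E2) ER-beta-UAS-bla HEK293T cells are incubated with library compounds for 16 hr at 37C. Cell viability is then assessed in the reporter-assay wells by adding CellTiter-Glo and reading luminescence after 30 min.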
# [13] = target: Estrogen receptor (Homo sapiens) (UniProt P03372); test: qHTS assay to identify small molecule agonists of the estrogen receptor alpha (ER-alpha) signaling pathway in the presence of an antagonist (AID 1259383; calls by dose curve; also: nearly all actives have a fitted effect of over 15% in size; also: potency is read from the fitted curve at half-maximal effect; as to activation: top concentration of the series differs between compounds)
# How it was run: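 Using VM7Luc4E2 cells seeded 24hr before treatment, antagonist ICI-182,780 (10.0nM final) was added, followed by compounds at 15 concentrations. Plates incubated 22hr; ONE-Glo luminescence quantified reporter activity.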
# [14] = qHTS assay to identify small molecule agonists or antagonists of the thyroid stimulating hormone receptor (TSHR) signaling pathway - wild type cell line counter screen (AID 1259384; calls by dose curve)
# How it was run: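 Counter screen in untransfected Hek293: compounds (15-point titration, triplicate) plus phosphodiesterase inhibitor Ro20-1724 added after 18 h plating; 30 min RT. Intracellular cAMP via competitive d2/cryptate immunoassay, 1 h incubation.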
# [15] = target: Thyrotropin receptor (Homo sapiens) (UniProt P16473); test: qHTS assay to identify small molecule antagonists of the thyroid stimulating hormone receptor (TSHR) signaling pathway (AID 1259385; calls by dose curve; also: nearly all actives have a fitted effect of over 20% in size)
# Chain of Thyrotropin receptor (Homo sapiens) (P16473 whole entry, looked up): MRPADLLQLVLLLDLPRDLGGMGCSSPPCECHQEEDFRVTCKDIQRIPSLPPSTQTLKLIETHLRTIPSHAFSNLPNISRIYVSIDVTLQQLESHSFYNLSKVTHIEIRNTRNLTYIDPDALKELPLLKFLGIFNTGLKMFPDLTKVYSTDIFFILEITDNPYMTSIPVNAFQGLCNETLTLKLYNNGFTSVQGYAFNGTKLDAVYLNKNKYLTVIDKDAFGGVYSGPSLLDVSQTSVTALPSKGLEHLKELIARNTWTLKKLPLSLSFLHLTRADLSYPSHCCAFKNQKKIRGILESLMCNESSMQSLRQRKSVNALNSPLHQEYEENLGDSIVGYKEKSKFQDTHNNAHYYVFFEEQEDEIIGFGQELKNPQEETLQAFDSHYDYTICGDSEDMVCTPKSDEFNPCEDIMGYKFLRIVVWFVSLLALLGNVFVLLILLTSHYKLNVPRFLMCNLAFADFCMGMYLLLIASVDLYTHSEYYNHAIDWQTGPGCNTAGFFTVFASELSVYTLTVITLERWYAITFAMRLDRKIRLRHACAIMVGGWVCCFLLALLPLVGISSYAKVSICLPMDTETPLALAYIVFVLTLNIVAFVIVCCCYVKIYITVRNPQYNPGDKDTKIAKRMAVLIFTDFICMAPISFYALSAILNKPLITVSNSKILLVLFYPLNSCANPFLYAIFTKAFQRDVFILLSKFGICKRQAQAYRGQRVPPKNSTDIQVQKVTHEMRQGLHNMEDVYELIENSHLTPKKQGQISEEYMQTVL
# How it was run: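 Antagonist mode: compound-treated TSHR-expressing HEK293 cells were stimulated with 1.5 ng/mL TSH (final) in presence of Ro20-1724 for 30 min at RT. HTRF cAMP detection after 1 h; each compound tested at 15 concentrations, triplicate.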
# [16] = qHTS assay to identify small molecule agonists of the estrogen receptor alpha (ER-alpha) signaling pathway in the presence of an antagonist - cell viability counter screen (AID 1259386);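 also: cells exposed to compounds for 22 h at 37 °C before the viability read; nearly all actives have a fitted effect of over 30% in size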; also: potency is read from the fitted curve at half-maximal effect
# How it was run: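 ICI-182,780 at 10.0nM final accompanies the compound titration (15 concentrations, 22hr, 37C) on VM7Luc4E2 cells. The CellTiter-Fluor fluorescence readout runs in the same wells as the luciferase assay.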
# [17] = target: Progesterone receptor (Homo sapiens) (UniProt P06401); test: qHTS assay to identify small molecule agonists of the progesterone receptor (PR) signaling pathway (AID 1346784; calls by dose curve; also: nearly all actives have a fitted effect of over 30% in size)
# Chain of Progesterone receptor (Homo sapiens) (P06401 whole entry, looked up): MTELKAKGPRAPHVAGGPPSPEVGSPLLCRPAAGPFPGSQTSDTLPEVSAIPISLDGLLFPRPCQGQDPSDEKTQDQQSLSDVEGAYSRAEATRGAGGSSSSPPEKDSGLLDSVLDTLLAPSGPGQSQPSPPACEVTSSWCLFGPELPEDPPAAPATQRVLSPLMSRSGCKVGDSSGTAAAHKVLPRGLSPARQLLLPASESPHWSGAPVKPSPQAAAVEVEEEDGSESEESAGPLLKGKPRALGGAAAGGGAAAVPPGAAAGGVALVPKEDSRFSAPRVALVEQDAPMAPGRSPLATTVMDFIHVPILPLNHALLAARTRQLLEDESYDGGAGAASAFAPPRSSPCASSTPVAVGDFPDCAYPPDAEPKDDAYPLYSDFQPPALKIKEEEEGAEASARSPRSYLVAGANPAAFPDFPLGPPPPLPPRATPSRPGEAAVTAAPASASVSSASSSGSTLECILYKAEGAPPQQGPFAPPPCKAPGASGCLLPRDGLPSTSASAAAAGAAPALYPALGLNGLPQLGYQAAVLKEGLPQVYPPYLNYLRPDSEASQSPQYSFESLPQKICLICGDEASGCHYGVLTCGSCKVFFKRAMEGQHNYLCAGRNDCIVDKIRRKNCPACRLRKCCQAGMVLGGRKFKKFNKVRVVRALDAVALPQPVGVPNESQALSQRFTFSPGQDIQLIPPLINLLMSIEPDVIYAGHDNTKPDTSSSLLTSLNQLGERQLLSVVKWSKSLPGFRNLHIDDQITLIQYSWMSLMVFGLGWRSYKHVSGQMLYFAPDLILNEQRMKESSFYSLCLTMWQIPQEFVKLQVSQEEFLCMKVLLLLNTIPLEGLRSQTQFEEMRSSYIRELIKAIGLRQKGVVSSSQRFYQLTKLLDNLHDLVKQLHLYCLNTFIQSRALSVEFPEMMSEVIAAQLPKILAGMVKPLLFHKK
# How it was run: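 Beta-lactamase reporter read-out: after 16 hr compound treatment at 37C and a further 2 hr at room temperature with LiveBLAzer B/G FRET substrate, fluorescence was measured in PR-UAS-bla HEK 293T cells grown in 2% charcoal-stripped serum.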
# [18] = qHTS assay to identify small molecule phospholipidosis (PLD) inducers (AID 1259344; active = well fitted curve in the direction sought with a large enough effect; an effect the other way counts as inactive or inconclusive)
# How it was run: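 Phospholipidosis is scored by imaging LipidTOX-stained pits in HepG2 cells exposed to compound for 24 h at 37 C; pit counts and integrated intensities per well and per cell serve as outputs.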
# [19] = target: Progesterone receptor (Homo sapiens) (UniProt P06401); test: qHTS assay to identify small molecule antagonists of the progesterone receptor (PR) signaling pathway (AID 1346795; active = well fitted inhibition curve with a large enough effect in the signal ratio in the repeat runs, not every such curve was filed as active; the % refers to the signal ratio; also: potency is read from the fitted curve at half-maximal effect)
# How it was run: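 Read-out is fluorescence from the LiveBLAzer B/G FRET substrate, cleaved by a UAS-controlled beta-lactamase in PR-UAS-bla HEK293T cells after 16 hr exposure to compound plus 1 nM promegestone (final), followed by 2 hr at room temperature.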
# [20] = target: Androgen receptor (Homo sapiens) (UniProt P10275); test: qHTS assay to identify small molecule agonists of the androgen receptor (AR) signaling pathway in the presence of an antagonist (AID 1259381; calls by dose curve; also: nearly all actives have a fitted effect of over 15% in size)
# Chain of Androgen receptor (Homo sapiens) (P10275 whole entry, looked up): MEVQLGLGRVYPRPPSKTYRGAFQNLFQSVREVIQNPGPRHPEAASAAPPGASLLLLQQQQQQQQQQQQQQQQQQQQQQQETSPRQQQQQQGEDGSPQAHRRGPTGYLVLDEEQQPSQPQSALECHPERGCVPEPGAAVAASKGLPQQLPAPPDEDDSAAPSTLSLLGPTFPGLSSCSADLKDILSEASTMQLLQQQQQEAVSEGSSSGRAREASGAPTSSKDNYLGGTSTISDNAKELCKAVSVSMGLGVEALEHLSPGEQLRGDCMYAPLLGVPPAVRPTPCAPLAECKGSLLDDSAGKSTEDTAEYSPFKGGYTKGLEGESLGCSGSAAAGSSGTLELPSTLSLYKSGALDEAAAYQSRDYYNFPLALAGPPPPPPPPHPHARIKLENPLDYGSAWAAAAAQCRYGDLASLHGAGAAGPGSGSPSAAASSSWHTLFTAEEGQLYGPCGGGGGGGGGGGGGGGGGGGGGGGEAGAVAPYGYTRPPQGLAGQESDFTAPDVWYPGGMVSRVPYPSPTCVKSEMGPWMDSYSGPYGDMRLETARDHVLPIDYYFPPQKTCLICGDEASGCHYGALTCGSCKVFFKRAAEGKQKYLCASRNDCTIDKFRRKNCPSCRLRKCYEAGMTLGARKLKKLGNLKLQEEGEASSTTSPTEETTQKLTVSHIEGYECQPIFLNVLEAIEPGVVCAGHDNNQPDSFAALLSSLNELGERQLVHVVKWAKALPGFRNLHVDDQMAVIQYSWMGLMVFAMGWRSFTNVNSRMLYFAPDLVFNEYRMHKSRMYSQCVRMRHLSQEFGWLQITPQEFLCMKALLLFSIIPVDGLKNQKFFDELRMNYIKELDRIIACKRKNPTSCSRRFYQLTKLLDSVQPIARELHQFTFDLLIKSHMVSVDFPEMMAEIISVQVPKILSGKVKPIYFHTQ
# How it was run: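 Using human MDA-kb2 cells with an MMTV promoter–luciferase construct (AR and GR response elements), agonist activity is scored under 3.0uM nilutamide (final) co-treatment; 16hr incubation, 37C, luminescence readout via ONE-Glo.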
SMILES,Potency [1],Potency [2],outcome [3],Potency [4],Potency [5],outcome [6],Potency [7],Potency [8],Potency [9],Potency [10],Potency [11],Potency [12],Potency [13],Potency [14],Potency [15],Potency [16],outcome [17],Potency [18],Potency [19],Potency [20]
CCCc1ccccc1,inactive,inactive,inactive,inactive,inactive,inactive,inactive,inactive,inactive,inactive,inactive,inactive,inactive,inactive,inactive,inactive,inactive,,,
CCOC(=S)SSC(=S)OCC,inactive,,,inactive,inactive,inactive,inactive,,,inactive,inactive,inactive,inactive,inactive,inactive,inactive,inactive,inactive,inactive,
O=S(=O)(O)c1ccc(O)c2ncccc12,inactive,inactive,inactive,inactive,inactive,inactive,inactive,,,inactive,inactive,inactive,inactive,inactive,inactive,inactive,,,,
Cc1nc2ccccc2n1Cc1ccc(Cl)cc1,2.11 µM (active),,inactive,,,inactive,,inactive,,4.22 µM (active),,inactive,inactive,,,13.3 µM (active),inactive,inactive,,
CC[C@H](C)[C@@H](C(=O)O)n1sc2ccccc2c1=O,inactive,inactive,inactive,inactive,inactive,inactive,27.3 µM (active),inactive,,inactive,54.5 µM (active),30.6 µM (active),inactive,,inactive,inactive,inactive,,inactive,
N#CCc1cccc(C(F)(F)F)c1,inactive,inactive,inactive,inactive,inactive,inactive,inactive,,,inactive,inactive,inactive,inactive,inactive,inactive,inactive,,,inactive,
O=c1c2ccccc2nnn1CCl,inactive,inactive,inactive,inactive,inactive,inactive,inactive,inactive,inactive,inactive,,inactive,inactive,inactive,inactive,inactive,inactive,,inactive,
Cc1ccc(C(N)=O)cc1N,inactive,inactive,inactive,inactive,inactive,inactive,inactive,inactive,inactive,inactive,inactive,inactive,inactive,inactive,inactive,inactive,,,inactive,
CC(=O)CC(=O)c1ccccc1,inactive,inactive,inactive,inactive,inactive,inactive,,inactive,inactive,inactive,inactive,inactive,inactive,inactive,,inactive,inactive,,,
O=C(Cl)c1c(Cl)cccc1Cl,inactive,inactive,inactive,,inactive,,inactive,,,inactive,inactive,inactive,inactive,inactive,inactive,inactive,,,inactive,
NC(N)=N/N=C/c1c(Cl)cccc1Cl,inactive,inactive,inactive,11.9 µM (active),10.6 µM (active),inactive,,,,,29.8 µM (active),,inactive,inactive,inactive,15 µM (active),inactive,,inactive,inactive
Nc1cnn([C@@H]2O[C@H](CO)[C@@H](O)[C@H]2O)c(=O)n1,inactive,inactive,inactive,,,inactive,inactive,inactive,27.3 µM (active),inactive,inactive,inactive,inactive,inactive,inactive,inactive,inactive,,19.4 µM (active),
Cc1ccc(C(C)c2ccc(C)c(C)c2)cc1C,inactive,inactive,inactive,,inactive,inactive,inactive,inactive,inactive,inactive,,inactive,inactive,,,inactive,inactive,,,
CC(C)(C)c1ccc(S)cc1,inactive,inactive,inactive,inactive,inactive,,inactive,inactive,,inactive,,inactive,inactive,inactive,inactive,inactive,,,inactive,
CC(C)(C)c1ccc(OCC2CO2)cc1 (centres undefined),inactive,inactive,inactive,inactive,,inactive,inactive,inactive,inactive,inactive,,inactive,inactive,inactive,inactive,inactive,,,inactive,
CCCCCOC(=O)c1ccc(O)cc1,inactive,24.6 µM (active),inactive,inactive,,inactive,39 µM (active),,24.6 µM (active),inactive,55.1 µM (active),inactive,31 µM (active),inactive,inactive,,,,27.6 µM (active),
O=C1c2cccc(O)c2C(=O)c2c(O)cc(CO)cc21,inactive,inactive,inactive,,inactive,inactive,inactive,,,,,inactive,inactive,inactive,inactive,,inactive,,inactive,
Cc1cccc(Oc2ccccc2)c1,66.8 µM (active),inactive,inactive,inactive,inactive,,inactive,,,,,,inactive,inactive,inactive,inactive,inactive,,inactive,
